Hits are enriched below; roughly 3.5% of the tested compounds scored in any of these assays.
MITF primary = human MITF inhibition, primary screen | O75030 | AlphaScreen MITF homodimerization, bead proximity signal | inhibition, % at 2.6 µM | 0.91% of 650,000 active | AID 1259374; in the data active = inhibition above about 50%;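 also: 0% = vehicle wells with protein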
TEAD-YAP block = TEAD-YAP interaction inhibition | HEK-TIYL cells, TEAD-Gal4/YAP UAS-luciferase luminescence | inhibition, % at 9.12 µM | 1.4% of 640,000 active | AID 1259422; in the data active = inhibition above about 32%;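 also: 0% = median of test compound wells and 100% = reference inhibitor wells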
GPR151 ag = activators of human GPR151. Q8TDV0. PathHunter beta-arrestin GPR151 cells, luminescence. activation, % at 11.2 µM. 1% of 650,000 active. AID 1508602; in the data active = activation above about 4.9%;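 also: 0% = median of compound wells and 100% = cells with positive control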
FBW7 act = human FBW7 E3 ligase activation, primary screen; Q969H0; normalized activity (activation), % at 26.1 µM; 0.13% of 650,000 active; AlphaScreen FBW7–phospho-cyclin E peptide binding, activator screen; AID 1259310; in the data active = normalized activity above about 1.9%;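 also: purified mutant Fbw7 with reduced substrate affinity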
Target sequence (Q969H0 whole entry, looked up): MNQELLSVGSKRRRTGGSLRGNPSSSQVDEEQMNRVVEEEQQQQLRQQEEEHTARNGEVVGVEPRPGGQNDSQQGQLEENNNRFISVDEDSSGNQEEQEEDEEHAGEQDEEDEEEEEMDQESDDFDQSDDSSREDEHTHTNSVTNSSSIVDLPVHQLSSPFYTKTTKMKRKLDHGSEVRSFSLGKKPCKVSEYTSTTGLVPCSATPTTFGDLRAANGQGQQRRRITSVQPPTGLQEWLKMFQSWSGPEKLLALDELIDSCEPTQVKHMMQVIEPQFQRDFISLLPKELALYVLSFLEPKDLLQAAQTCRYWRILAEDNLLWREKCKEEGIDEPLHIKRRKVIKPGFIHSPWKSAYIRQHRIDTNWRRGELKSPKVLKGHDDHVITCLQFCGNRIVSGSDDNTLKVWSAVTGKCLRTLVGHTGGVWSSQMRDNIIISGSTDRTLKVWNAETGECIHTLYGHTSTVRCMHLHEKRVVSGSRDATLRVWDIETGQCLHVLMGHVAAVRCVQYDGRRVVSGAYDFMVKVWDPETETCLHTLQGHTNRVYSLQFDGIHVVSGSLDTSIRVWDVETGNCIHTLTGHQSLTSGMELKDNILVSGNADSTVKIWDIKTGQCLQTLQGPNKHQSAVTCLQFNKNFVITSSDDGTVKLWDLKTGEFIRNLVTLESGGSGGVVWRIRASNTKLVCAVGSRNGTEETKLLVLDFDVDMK
MITF inh conf = human MITF inhibition, confirmation; inhibition, % at 2.6 µM; 16% of 4,700 active; AlphaScreen MITF homodimerization, biotin/His-MITF beads; shares compounds with MITF primary;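 active = inhibition above a cutoff derived from the DMSO control wells, cut at about 28% in these data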;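 also: 0% = MITF dimer wells with DMSO only; inhibitors lower the bead chemiluminescence by keeping MITF from dimerizing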
AlphaScreen DR = counter-screen: compounds optically interfering with AlphaScreen; IC50, µM; AID 1259373; AlphaScreen optical interference counterscreen, cell-free; shares compounds with MITF primary; 6% of 480 active; call rule not given here
AS interf ctr = optically interferes with AlphaScreen signal; shares compounds with MITF primary; 7.6% of 4,700 active; inhibition, % at 2.6 µM; LysRS AlphaScreen counterscreen, signal interference, triplicate; AID 1259376;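 active = inhibition above a cutoff derived from the DMSO control wells, cut at about 30% in these data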
Numbers without * were called inactive; x = no result shown.

SMILES | MITF primary | TEAD-YAP block | GPR151 ag | FBW7 act | MITF inh conf | AS interf ctr | others
O=C(OCN1C(=O)c2ccccc2C1=O)c1cc2c(s1)CCC2 | 74* | 2 | 0 | 0 | 77* | 6 | AlphaScreen DR=>7.1
C=CCn1c(SCC2OCCO2)nc2cc(C(=O)NCc3ccco3)ccc2c1=O | 67* | 20 | 0 | 0 | -4 | 1
Cc1cc(C)n(C(=O)/C=C/c2ccco2)n1 | 78* | 4 | -1 | 0 | 67* | -8 | AlphaScreen DR=>6.5
CCn1c2ccccc2c2cc(CN3CCN(Cc4ccccc4F)CC3)ccc21 | 82* | 8 | -1 | 0 | 17 | 19
O=C(CN1CCC(O)(c2ccccn2)CC1)N1CCOCC1 | 2 | 11 | 0 | 0 | x | x
O=C(c1ccc(-c2ccccc2)cc1)N1CCN(Cc2ccccc2C(F)(F)F)CC1 | 65* | -11 | 1 | 0 | 2 | 4
COc1ccc(CN2CCN(Cc3ccc(C(F)(F)F)cc3)CC2)c(OC)c1OC | 78* | 1 | -1 | 0 | 10 | 14
CS(=O)(=O)N(CC(=O)N1CCN(Cc2ccc3c(c2)OCO3)CC1)c1ccc(F)cc1 | 75* | 2 | 0 | 0 | -5 | -2
Cc1cc(C)c(S(=O)(=O)NCCCN2CCOC(c3ccccc3)C2)cc1C (stereo unspecified) | -5 | -2 | 0 | 0 | x | x
CCc1ccccc1OCCOCCN1CCN(C)CC1 | 58* | 3 | -2 | 0 | 2 | 0
O=C(C1CCCN(Cc2cccc([N+](=O)[O-])c2)C1)N1CCCCCC1 (stereo unspecified) | 69* | 5 | 0 | 0 | 13 | 16
CCOc1nc2cccc(C(=O)OC(C)OC(=O)OC3CCCCC3)c2n1Cc1ccc(-c2ccccc2-c2nn[nH]n2)cc1 (stereo unspecified) | 9 | -25 | 2 | 0 | x | x
N#CC(C#N)=C1C=C2C=C(N3CCN(Cc4ccccc4)CC3)CCC2CC1 (stereo unspecified) | 8 | 0 | -2 | 0 | x | x
COCCCNCCCCOc1c(Cl)cc(C)cc1Br | 58* | 15 | 0 | 0 | 5 | 10
O=[N+]([O-])c1ccc(Cc2nnc(-c3ccccc3Cl)o2)cc1 | 0 | 27 | 1 | 0 | x | x
O=C(Nc1ccc2c(c1)OCO2)c1cc(N2CCN(c3ccccn3)CC2)nc2ccccc12 | 12 | -1 | -1 | 0 | x | x
CC1(C)C2CC=C(COCC(O)CNCc3cccnc3)C1C2 (stereo unspecified) | 62* | 2 | 3 | 0 | 9 | 13
Cc1nc2sc3c(c2c(=O)n1Cc1ccc(C(C)(C)C)cc1)CCCC3 | 9 | 19 | 2 | 0 | x | x
CCOC(=O)c1ccc(NC(=S)NNC(=O)c2ccccn2)cc1 | 116* | 6 | 0 | -1 | 114* | 100*
CCOC(=O)N1CCN(C(=O)CN2CCN(CC)CC2)CC1 | 71* | 0 | -1 | 0 | 3 | 9
COc1cc(NC(=O)c2ccc3nc(Nc4ccc(-n5ccnc5)cc4)sc3c2)cc(OC)c1OC | 57* | 3 | 0 | 0 | 3 | 8
COc1cccc(CN2CCN(Cc3cccc(F)c3)CC2)c1OC | 66* | -5 | -1 | 0 | 14 | 21
CC(C)CC(=O)Nc1ccnn1C1CCN(CC2=CC[C@H]3C[C@@H]2C3(C)C)CC1 | 4 | 4 | 0 | 0 | x | x
O=C(N/N=C/c1ccccc1)c1ccccc1Br | -2 | -32 | 1 | 0 | x | x
Clc1c(OCCCN2CCNCC2)ccc2ccccc12 | 51* | -22 | 1 | 0 | -13 | -7
SMILES | MITF primary | TEAD-YAP block | GPR151 ag | FBW7 act | MITF inh conf | AS interf ctr | others
C=CCc1ccccc1OCCOCCNCCCOC | 58* | 12 | 0 | 0 | -11 | -5
COc1ccccc1CN1CCN(C2CCC(c3ccccc3)CC2)CC1 (stereo unspecified) | 71* | -27 | 2 | 0 | -4 | 3
COc1ccc(C(=O)NC(C)Cc2ccccc2)cc1[N+](=O)[O-] (stereo unspecified) | 0 | -14 | 1 | 0 | x | x
Cc1ccc(NC(=O)CN(C)CC(=O)Nc2ccccc2Oc2ccccc2)cc1 | 91* | 6 | -1 | 0 | 3 | 7
CN1CCN(CCOCCOc2ccc(C(C)(C)C)cc2)CC1 | 65* | 3 | 1 | 0 | 4 | 19
O=C1CSC(=O)N1Cc1ccc(F)cc1 | -16 | 6 | 0 | 0 | x | x
Nc1ccccc1C(=O)N1CCNC(=O)C1 | 12 | 9 | 0 | 0 | x | x
CCCNc1cc(C)nc(-c2ccc(C(=O)N3CCN(C)CC3)cc2)n1 | -6 | -43 | -2 | 0 | x | x
COc1ccc(-c2cnn3ccc(NCc4cccnc4)nc23)cc1OC | 55* | 17 | 1 | 0 | 3 | 5
CCOC(=O)C1=C(C)NC(=O)CC1c1ccc(OC(F)(F)F)cc1 (stereo unspecified) | -2 | -11 | 4 | 0 | x | x
O=c1c2c3c(sc2nc2n1CCCCC2)CCC3 | 71* | -26 | 0 | 0 | -5 | 0
O=C(NCc1ccco1)/C(=C/c1ccc2c(c1)OCO2)NC(=O)c1ccco1 | 11 | 10 | 1 | 0 | x | x
O=C(Cc1c(F)cccc1Cl)N1CC(c2nc3ccccc3[nH]2)C1 | 4 | -11 | 0 | 0 | x | x
CC(=O)Nc1cc(-c2ccc(Cl)cc2)nn1-c1ccccc1 | 81* | -4 | 1 | 0 | -3 | -5
CSc1ccccc1NC(=O)CC1Sc2ccc(C(F)(F)F)cc2NC1=O (stereo unspecified) | 56* | -4 | -1 | 0 | -4 | -6
CCN(C(=O)c1cc2c(=O)n3cccc(C)c3nc2n1C)c1ccccc1 | 53* | 12 | 0 | 1 | -3 | 8
Cc1ccc(C)c(-c2csc(Nc3ccc(I)cc3)n2)c1 | 18 | -13 | 2 | 0 | x | x
CC1(C)CC(=O)c2c(oc3c2cc(NS(=O)(=O)c2ccc4ccccc4c2)c2ccccc23)C1 | -6 | -3 | -1 | 0 | x | x
COc1ccc(-c2cccc3cnc(Nc4ccc(-n5cnc(N6CCOCC6)n5)cc4)nc23)cc1F | -10 | 1 | 0 | 1 | x | x
CC(=O)c1ccc(OCC(=O)Nc2ccc(F)cc2)cc1 | -5 | -3 | 1 | 0 | x | x
O=C(/C=C/c1ccco1)N1CCN(c2ccc(-c3ccccn3)nn2)CC1 | 49 | -5 | -1 | -1 | x | x
CC(=O)OCC1OC(OC(C)(C)C)C(OC(C)=O)C(OC(C)=O)C1OC(C)=O (stereo unspecified) | 2 | 4 | 1 | 0 | x | x
COc1ccc(CN2CCN(Cc3ccccc3C)CC2)cc1OC | 62* | 10 | -1 | 0 | 5 | 14
CN(C)S(=O)(=O)Nc1ccc(N2CCC(NCCc3cccs3)CC2)cc1 | 63* | 6 | 0 | 0 | 11 | 14
Cc1cccc(NC(=S)NC(=O)c2cccc(Br)c2)n1 | 14 | -26 | 0 | 0 | x | x
Cc1ccc(NC(=O)CN(C)S(=O)(=O)c2ccc3c(c2)CCC(=O)N3)c(Cl)c1 | -7 | 2 | 0 | 0 | x | x
